Test results as given in the supplement of paper PMC4840960.
± gives the standard deviation of the averaged measurements.

Assays:
[1] = tested on: E18 rat cortical neuron-glia co-culture; experiment: fiber score / MBP score (myelination specific beyond OL differentiation) (ratio); higher = more myelination-specific MBP alignment; details: treatment time: 8 days (DIV5-DIV13)
Method in brief: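 Papain-dissociated primary E18 rat cortical co-cultures, plated at 20,000 cells/well on poly-d-lysine/laminin 96-well plates, were exposed to library compounds at 1 or 5 µM in myelination medium between DIV5 and DIV13. Following fixation in 4 % paraformaldehyde, cultures were stained for MBP, Olig2 and DAPI, and four 10X fields per well were analysed in duplicate wells. Values are the ratio of fiber score (continuous MBP fiber length per Olig2+ nucleus) to MBP score (thresholded MBP area × intensity per Olig2+ nucleus).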

[2] = tested on: E18 rat cortical neuron-glia co-culture; experiment: myelination (MBP fiber length per Olig2+ nucleus), % of 1 µM DAPT response (DMSO = 0) (% of DAPT); higher = more myelination, active = 50 or more; details: treatment time: 8 days (DIV5-DIV13)
Method in brief: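 Myelination, expressed as continuous straight MBP fiber length per Olig2+ nucleus, was normalised to 0.1 % DMSO as 0 and a 1 µM positive control as 100. The cultures were primary E18 rat cortical co-cultures dissociated with papain and plated at 20,000 cells/well on poly-d-lysine/laminin-coated 96-well plates. They received library compounds at 1 or 5 µM in myelination medium between DIV5 and DIV13. Analysis covered four 10X fields per well in duplicate wells after 4 % paraformaldehyde fixation and immunostaining for MBP and Olig2 with DAPI.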

Compound	fiber score / MBP score ([1]; 1 µM)	fiber score / MBP score ([1]; 5 µM)	myelination ([2]; 1 µM)	myelination ([2]; 5 µM)
CN1CCN(c2nc3cc(C(F)(F)F)ccc3n3cccc23)CC1	0.707	0.682	-2.34 (inactive)	-20.7 (inactive)
O=C1CC[C@@H](C(=O)N2CSC[C@H]2C(=O)O)N1 [Pidotimod]	0.869	0.881	-7.34 (inactive)	-4.26 (inactive)
Nc1cc(N2CCCCC2)nc(N)[n+]1[O-] [Minoxidil]	0.696	0.658	-26.1 (inactive)	-24.5 (inactive)
O=C(C1CCCCC1)N1CC(=O)N2CCc3ccccc3C2C1 (centres undefined) [Praziquantel]	1.03	0.947	7.75 (inactive)	-1.87 (inactive)
CNCCCN1c2ccccc2CCc2ccccc21 [Desipramine]	0.74	0.549	-14.9 (inactive)	-13.3 (inactive)
O=C(c1ccc(F)cc1)C1CCN(CCn2c(=S)[nH]c3ccccc3c2=O)CC1 [Altanserin]	0.994	0.605	0.872 (inactive)	-16.1 (inactive)
Nc1nc(N)c2nc(-c3ccccc3)c(N)nc2n1 [Triamterene]	1.39	1.62	68.5	461 (active)
NC(=O)c1ncn([C@@H]2O[C@H](CO)[C@@H](O)[C@H]2O)n1 [Ribavirin]	1.17	1.03	3.44 (inactive)	4.23 (inactive)
CC[C@H]1OC(=O)[C@H](C)[C@@H](O[C@H]2C[C@@](C)(OC)[C@@H](O)[C@H](C)O2)[C@H](C)[C@@H](O[C@@H]2O[C@H](C)C[C@H](N(C)C)[C@H]2O)[C@](C)(O)C[C@@H](C)CN(C)[C@H](C)[C@@H](O)[C@]1(C)O [Azithromycin]	0.707	0.488	-7.57 (inactive)	-11.8 (inactive)
COc1ccccc1OCCNCC(O)COc1cccc2[nH]c3ccccc3c12 (centres undefined) [Carvedilol]	0.762	0.794	-38.4 (inactive)	-16.8 (inactive)
CN(C)CCOC(c1ccc(Cl)cc1)c1ccccn1 (centres undefined) [Carbinoxamine]	1.21	1.23	3.25 (inactive)	8.5 (inactive)
COc1cc(Cc2cnc(N)nc2N)cc(OC)c1OC [Trimethoprim]	0.828	1.18	-9.76 (inactive)	5.27 (inactive)
CN(C)c1nc(N(C)C)nc(N(C)C)n1 [Altretamine]	0.923	0.901	-3.29 (inactive)	-4.16 (inactive)
NCC(=O)CCC(=O)O [Aminolevulinic Acid]	1.11	1.44	0.461 (inactive)	39.4 (inactive)
CS(N)(=O)=O [Methanesulfonamide]	0.63	0.693	-10.9 (inactive)	-10.7 (inactive)
Cc1onc(-c2c(Cl)cccc2Cl)c1C(=O)N[C@@H]1C(=O)N2[C@@H]1SC(C)(C)[C@@H]2C(=O)O [Dicloxacillin]	1.04	0.655	5.21 (inactive)	-8.6 (inactive)
COC(=O)C1=C(C)NC(C)=C(C(=O)OC(C)C)C1c1cccc2nonc12 (centres undefined) [Isradipine]	0.618	0.922	-16.2 (inactive)	34.9 (inactive)
Cc1sc(N)c(C(=O)c2cccc(C(F)(F)F)c2)c1C	0.681	0.698	-18.7 (inactive)	-12 (inactive)
Cc1c(O)c(=O)ccn1C [Deferiprone]	0.908	0.731	-11.3 (inactive)	-23.2 (inactive)
O=C(CCCN1CCC(O)(c2ccc(Cl)cc2)CC1)c1ccc(F)cc1 [Haloperidol]	0.526	0.498	-18 (inactive)	-13.9 (inactive)
CC(Oc1c(Cl)cccc1Cl)C1=NCCN1 (centres undefined) [lofexidine]	0.929	1.1	-15.8 (inactive)	2.57 (inactive)
C[C@H]1C[C@H]2[C@@H]3CCC4=CC(=O)C=C[C@]4(C)[C@@]3(F)[C@@H](O)C[C@]2(C)[C@@]1(O)C(=O)CCl [Clobetasol]	0.961	0.686	7.06 (inactive)	-9.01 (inactive)
Nc1ncnc2c1ncn2[C@@H]1O[C@H](CO)[C@@H](O)[C@@H]1O [Vidarabine]	0.8	1.2	-13.9 (inactive)	24.3 (inactive)

Compound	fiber score / MBP score ([1]; 1 µM)	fiber score / MBP score ([1]; 5 µM)	myelination ([2]; 1 µM)	myelination ([2]; 5 µM)
CN(C)CCN(Cc1ccccc1)c1ccccn1 [Tripelennamine]	0.67	0.588	-35.6 (inactive)	-33.5 (inactive)
Cn1ccnc1S [Methimazole]	0.372	0.312	-14.3 (inactive)	-15.9 (inactive)
COc1ccc([C@@H]2Sc3ccccc3N(CCN(C)C)C(=O)[C@@H]2OC(C)=O)cc1 [Diltiazem]	0.782	0.558	-10.1 (inactive)	-20.8 (inactive)
Cn1c(NCCN(CCO)CCCc2ccc([N+](=O)[O-])cc2)cc(=O)n(C)c1=O [Nifekalant]	0.616	0.616	-9.01 (inactive)	-19.6 (inactive)
CNC[C@H](O)c1ccc(O)c(O)c1 [Epinephrine]	0.884	3.29	2.28 (inactive)	38.8 (inactive)
CC(=O)Nc1nnc(S(N)(=O)=O)s1 [Acetazolamide]	0.846	0.99	-4.45 (inactive)	-1.11 (inactive)
CCCCCCCCCCC[C@@H](C[C@@H]1OC(=O)[C@H]1CCCCCC)OC(=O)[C@H](CC(C)C)NC=O [Orlistat]	0.69	0.913	-34.7 (inactive)	38.7 (inactive)
O=C1[C@H]2CCCC[C@H]2C(=O)N1CCCCN1CCN(c2nsc3ccccc23)CC1 [Perospirone]	0.291	0.198	-33.9 (inactive)	-34.5 (inactive)
CC(COc1ccccc1)NC(C)C(O)c1ccc(O)cc1 (centres undefined) [Isoxsuprine]	0.798	0.841	-4.41 (inactive)	-2.46 (inactive)
CC1COc2c(N3CCN(C)CC3)c(F)cc3c(=O)c(C(=O)O)cn1c23 (centres undefined) [Ofloxacin]	0.775 ± 0.041	0.784 ± 0.19	-16.9 (inactive)	-17 (inactive)
CC(C)c1nc(CN(C)C(=O)N[C@H](C(=O)N[C@@H](Cc2ccccc2)C[C@H](O)[C@H](Cc2ccccc2)NC(=O)OCc2cncs2)C(C)C)cs1 [Ritonavir]	0.549	0.623	-20.5 (inactive)	-13.2 (inactive)
CC(C)NCC(O)COc1ccc(COCCOC(C)C)cc1 (centres undefined) [Bisoprolol]	0.546	0.728	-58.3 (inactive)	-38.2 (inactive)
CC(CCc1ccccc1)NCC(O)c1ccc(O)c(C(N)=O)c1 (centres undefined) [Labetalol]	0.511	0.693	-16.1 (inactive)	-9.26 (inactive)
C[C@]12CC[C@@H]3c4ccc(O)cc4CC[C@H]3[C@@H]1CC[C@@H]2O [Estradiol]	0.747	0.62	-24.6 (inactive)	-35.3 (inactive)
CC(=O)O[C@]1(C(C)=O)CC[C@H]2[C@@H]3C=C(C)C4=CC(=O)CC[C@]4(C)[C@H]3CC[C@@]21C [Megestrol acetate]	0.588	0.795	-33.5 (inactive)	-31.3 (inactive)
Cc1nc2ccccn2c(=O)c1CCN1CCC(C(=O)c2ccc(F)cc2)CC1 [Pirenperone]	0.876	0.646	-7.44 (inactive)	-11.5 (inactive)
CCN(CC)CCOC(=O)c1ccc(N)cc1 [Procaine]	1.09	1.47	6.68 (inactive)	23.1 (inactive)
CC1(C)O[C@@H]2C[C@H]3[C@@H]4CCC5=CC(=O)C=C[C@]5(C)[C@@]4(F)[C@@H](O)C[C@]3(C)[C@]2(C(=O)CO)O1 [Triamcinolone Acetonide]	1.37	1.32	5.47 (inactive)	19.3 (inactive)
CN1CCCCC1CCN1c2ccccc2Sc2ccc([S+](C)[O-])cc21 (centres undefined) [Mesoridazine]	0.531	0.747	-39.6 (inactive)	-20.4 (inactive)
C=CC[C@@H]1/C=C(\C)C[C@H](C)C[C@H](OC)[C@H]2O[C@@](O)(C(=O)C(=O)N3CCCC[C@H]3C(=O)O[C@H](/C(C)=C/[C@@H]3CC[C@@H](O)[C@H](OC)C3)[C@H](C)[C@@H](O)CC1=O)[C@H](C)C[C@@H]2OC [Tacrolimus]	0.687	0.587	-24.6 (inactive)	-22.8 (inactive)
CC1(C)S[C@@H]2[C@H](NC(=O)[C@H](N)c3ccccc3)C(=O)N2[C@H]1C(=O)O [Ampicillin]	0.301	0.192	-16.3 (inactive)	-18.9 (inactive)
CCCC(CCC)C(=O)O [Valproic Acid]	0.837	0.944	-6.19 (inactive)	-3.27 (inactive)
CC(C)NCC(O)c1ccc(O)c(O)c1 (centres undefined) [Isoproterenol]	0.965	0.931	13.7 (inactive)	10.5 (inactive)
